Assay results from PubChem BioAssay (NCI).
About 83,000 compounds went through this panel and 20% of them were active in at least one assay; those are over-represented in the sample as a whole.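 Method: cells in 96-well plates; compound added at one concentration; 48 h incubation; percent growth measured; values under 10 scored active.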 Activity calls are given as the source filed them.

How the values were obtained:
Assay in all cases: NCI-60 one-dose screen, 48 h (100 = growth as untreated, 0 = no growth, -100 = all killed)
A549/ATCC NSCLC = conditions: 10 µM unless noted
786-0 renal = conditions: 10 µM unless noted
DU-145 prostate = conditions: 10 µM unless noted
SF-268 CNS = conditions: 10 µM unless noted
SF-539 CNS = conditions: 10 µM unless noted
UACC-257 melanoma = conditions: 10 µM unless noted
M14 melanoma = conditions: 10 µM unless noted
HCT-15 colon = conditions: 10 µM
HT29 colon = conditions: 10 µM unless noted
PC-3 prostate = conditions: 10 µM unless noted
UACC-62 melanoma = conditions: 10 µM unless noted
SK-MEL-28 melanoma = conditions: 10 µM unless noted
HL-60(TB) leukemia = conditions: 10 µM unless noted
OVCAR-8 ovarian = conditions: 10 µM unless noted
OVCAR-5 ovarian = conditions: 10 µM unless noted
OVCAR-3 ovarian = conditions: 10 µM unless noted
NCI/ADR-RES ovarian = conditions: 10 µM unless noted
BT-549 breast = conditions: 10 µM
MCF7 breast = conditions: 10 µM unless noted
TK-10 renal = conditions: 10 µM unless noted

Structure (SMILES) | growth (A549/ATCC NSCLC) | growth (786-0 renal) | growth (DU-145 prostate) | growth (SF-268 CNS) | growth (SF-539 CNS) | growth (UACC-257 melanoma) | growth (M14 melanoma) | growth (HCT-15 colon) | growth (HT29 colon) | growth (PC-3 prostate) | growth (UACC-62 melanoma) | growth (SK-MEL-28 melanoma) | growth (HL-60(TB) leukemia) | growth (OVCAR-8 ovarian) | growth (OVCAR-5 ovarian) | growth (OVCAR-3 ovarian) | growth (NCI/ADR-RES ovarian) | growth (BT-549 breast) | growth (MCF7 breast) | growth (TK-10 renal)
CCN1CC2(CN(CC)C1=S)C(=O)NC(=O)NC2=O | 99.9% (inactive) | 90.3% (inactive) | 97.6% (inactive) | 95.1% (inactive) | 107% (inactive) | 94.7% (inactive) | 88.9% (inactive) | 99.9% (inactive) | 90.3% (inactive) | 85.7% (inactive) | 101% (inactive) | 105% (inactive) | 83.3% (inactive) | 101% (inactive) | 114% (inactive) | 107% (inactive) | 97.4% (inactive) | 91.4% (inactive) | 92.5% (inactive) | –
CCCCOC(=O)c1ccccc1C(=O)O.CCCCOC(=O)c1ccccc1C(=O)O.[Cu+2] | 103% (inactive) | 106% (inactive) | 113% (inactive) | 120% (inactive) | 111% (inactive) | 110% (inactive) | 101% (inactive) | 112% (inactive) | 107% (inactive) | 111% (inactive) | 111% (inactive) | 111% (inactive) | 89.6% (inactive) | 108% (inactive) | 126% (inactive) | 110% (inactive) | 111% (inactive) | 105% (inactive) | 98.3% (inactive) | 107% (inactive)
COC[CH2][Hg][C]#[C][Hg][CH2]COC | 99.1% (inactive) | 41.7% (inactive) | 87.6% (inactive) | 93.7% (inactive) | 90.7% (inactive) | 105% (inactive) | 73.2% (inactive) | 97.1% (inactive) | 100% (inactive) | 94.7% (inactive) | 106% (inactive) | 90.1% (inactive) | 89.3% (inactive) | – | 116% (inactive) | 113% (inactive) | 102% (inactive) | 111% (inactive) | 55.3% (inactive) | 119% (inactive)
Cn1cnnc1[S-].[Au+].c1ccc([PH+](c2ccccc2)c2ccccc2)cc1 | 78.8% (inactive) | 1.78% (active) | 33.6% (inactive) | 12.5% (inactive) | 15.4% (inactive) | 22.9% (inactive) | -11.9% (active) | -67.4% (active) | 39.8% (inactive) | 23.8% (inactive) | -15.1% (active) | 10.5% (inactive) | -12.7% (active) | 20.3% (inactive) | 91.9% (inactive) | -81.2% (active) | 69.5% (inactive) | 36.8% (inactive) | -56.5% (active) | -44.5% (active)
CCOP(=O)(OCC)Oc1ccc(Sc2ccc(OP(=O)(OCC)OCC)cc2)cc1 | 97.5% (inactive) | 92.6% (inactive) | 103% (inactive) | 100% (inactive) | 104% (inactive) | 93.1% (inactive) | 100% (inactive) | 107% (inactive) | 108% (inactive) | 90.9% (inactive) | 111% (inactive) | 111% (inactive) | 96% (inactive) | 99.8% (inactive) | 105% (inactive) | 111% (inactive) | 93.7% (inactive) | 96% (inactive) | 118% (inactive) | 107% (inactive)
COc1ccc(CN2CCN(Cc3ccccc3)CC2)c(O)c1 | 97.4% (inactive) | 95% (inactive) | 97.4% (inactive) | 100% (inactive) | 117% (inactive) | 105% (inactive) | 89.5% (inactive) | 99.2% (inactive) | 87.7% (inactive) | 86.2% (inactive) | 96.2% (inactive) | 115% (inactive) | 91.9% (inactive) | 98.2% (inactive) | 101% (inactive) | 81.1% (inactive) | 83.4% (inactive) | 92% (inactive) | 99.7% (inactive) | 100% (inactive)
CNC(=O)Oc1ccccc1-c1ccccc1 | 96.2% (inactive) | 95.9% (inactive) | 106% (inactive) | 100% (inactive) | 104% (inactive) | 101% (inactive) | 99.7% (inactive) | 106% (inactive) | 101% (inactive) | 97.8% (inactive) | 102% (inactive) | 109% (inactive) | 94.8% (inactive) | 103% (inactive) | 111% (inactive) | 105% (inactive) | 108% (inactive) | 103% (inactive) | 106% (inactive) | 90.5% (inactive)
N#CC(C#N)=Cc1ccc2ccccc2c1 | 107% (inactive) | 104% (inactive) | 109% (inactive) | 116% (inactive) | 107% (inactive) | 108% (inactive) | 104% (inactive) | 111% (inactive) | 113% (inactive) | 95.7% (inactive) | 115% (inactive) | 113% (inactive) | 96.4% (inactive) | 105% (inactive) | 106% (inactive) | 117% (inactive) | 108% (inactive) | 100% (inactive) | 103% (inactive) | 111% (inactive)
